In PubChem BioAssay AID521 (Sanford-Burnham Center for Chemical Genomics, 2006):
Among all 110,000 compounds or so, about 730 (0.66%) were called active. Cut-off read from the data, not from the text of the source: active = inhibition above about 50%; inconclusive = no clear call, values can overlap the other calls; inactive = below that. Many of the other results were omitted from the sample, so actives are more common in it than they were.

Each molecule was assayed against Tyrosine-protein phosphatase non-receptor type 7 (Homo sapiens) (UniProt P35236) (assay: HePTP tyrosine phosphatase activity blockers – biochemical, absorbance, leukemia target, primary screen (AID 521;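 note: plate controls were vehicle for no effect and reference inhibitor for full effect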)). Conditions: recombinant HePTP phosphatase activity, OD absorbance; at 20 µM; active compounds read high.
Chain of Tyrosine-protein phosphatase non-receptor type 7 (Homo sapiens) (P35236 whole entry, looked up): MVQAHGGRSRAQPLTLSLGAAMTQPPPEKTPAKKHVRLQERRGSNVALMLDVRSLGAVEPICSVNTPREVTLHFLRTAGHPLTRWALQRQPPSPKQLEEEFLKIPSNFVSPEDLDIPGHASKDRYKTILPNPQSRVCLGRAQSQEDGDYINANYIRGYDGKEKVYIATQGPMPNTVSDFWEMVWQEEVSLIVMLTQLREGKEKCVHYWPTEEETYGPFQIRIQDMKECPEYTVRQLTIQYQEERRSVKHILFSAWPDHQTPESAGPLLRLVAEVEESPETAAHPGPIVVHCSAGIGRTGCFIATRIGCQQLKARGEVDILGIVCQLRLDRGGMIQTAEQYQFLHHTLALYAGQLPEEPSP

SMILES | inhibition
C=CCSc1nc2ccccc2c(=O)n1-c1ccccc1OC | 11.5% (inactive)
C=CCN1C(=O)/C(=C\c2cccn2-c2cccc([N+](=O)[O-])c2)C(=O)NC1=S | 98.9% (active)
CCOP(=O)(OCC)C(=C(Cl)Cl)C(C(=O)OC)C(=O)OC | 11.5% (inactive)
COc1cccc(CN2CCN(C(=O)COc3ccccc3)CC2)c1OC | 3.3% (inactive)
CCOc1cc(C=C2C(=O)NC(=O)NC2=O)cc(Br)c1OCCOc1ccccc1C | 3.9% (inactive)
